This is a sample that favours compounds with a hit; in the whole collection about 8.2% have one here.
ELG1 DNA repair – ELG1-dependent DNA repair inhibition; HEK293T ELG1-luciferase reporter, luminescence, 16 h; DNA damage induced by 5-fluorouridine; Potency, µM (series often up to 46.1 µM), without a hit: at the highest dose activity change, negative = inhibition, usual class: inhibitors; 2.3% of 330,000 active; AID 504467; further: on the % scale 0 is the no-effect control and ±100 the full control effect; nearly all actives have a fitted effect of over 55% in size
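Reporter activity after DNA damage by 5-fluorouridine is monitored. Compound-treated cells incubate 16 hr at 37 °C, then ONE-Glo is added for 30 min before luminescence reading.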
SW480 rereplic – induces DNA re-replication in SW480 colon adenocarcinoma cells | Potency, µM (doses to about 46.1 µM), inactives show top-dose re-replication activation, actives largely listed as activators | SW480 DNA re-replication, Hoechst DNA content imaging, 48 h | AID 624297 | 1.8% of 340,000 active; further: % of control where 0% means no effect; nearly all actives have a fitted effect of over 55% in size
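Image-based read-out: total Hoechst fluorescence of nuclei (405 nm excitation, 500-530 nm emission), with hits raising the fraction of high-intensity nuclei. SW480 colon cells incubated 48 hr with compounds at 37 C.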
KB-3-1 tox – kills parental KB-3-1 adenocarcinoma cells; KB-3-1 viability, CellTiter-Glo ATP luminescence, 72 h; Potency, µM (series often up to 46.1 µM), most hits filed as cytotoxic; 1.4% of 400,000 active; further: on the % scale 0 is the no-effect control and ±100 the full control effect; nearly all actives have a fitted effect of over 60% in size
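72 h, 37 °C compound treatment of KB-3-1 parental cells; CellTiter-Glo added, 10 min, luminescence read. Data corrected against DMSO-only plates and normalized before curve fitting.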
KB-V1 cytotox – KB-V1 MDR subline cytotoxicity; KB-V1 MDR cells viability, CellTiter-Glo, 72 h; Potency, µM (top dose mostly 46.1 µM), hits mostly cytotoxic; 3.4% of 400,000 active; AID 1347076; further: on the % scale 0 is the no-effect control and ±100 the full control effect; nearly all actives have a fitted effect of over 60% in size
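Drug-selected KB-V1 cells, grown in DMEM lacking phenol red with 10% FBS, receive compound titrations; after three days at 37 degrees C, surviving cell ATP is quantified by CellTiter-Glo luminescence and responses normalized and curve-fitted.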
MCF10A rerep – induces DNA re-replication in MCF 10a normal breast cells. MCF 10A DNA re-replication, Hoechst nuclear intensity, 48 h. Potency, µM (series often up to 46.1 µM), without a hit: at the top dose activity, positive = re-replication, hits mostly activators. 2.9% of 350,000 active. AID 624296; further: % of control where 0% means no effect; nearly all actives have a fitted effect of over 50% in size
* = called active by the depositor; i = inactive; ? = inconclusive; nt = not tested or not shown; [ ] = remark or other dose. The call rests on the fitted dose curve; in most records, active means well fitted curve in the direction sought with a large enough effect; inconclusive means small, poorly fitted or top-dose-only effect, or another doubt; inactive means no such curve, though single readings can be large; an effect the other way counts as inactive or inconclusive. Potency means the concentration at half of the fitted maximal effect.

SMILES	ELG1 DNA repair	SW480 rereplic	KB-3-1 tox	KB-V1 cytotox	MCF10A rerep
CCCCCCSc1ccc(-c2nc3ccc(C)cn3c2NCc2ccccc2)cc1OC	?	?	?	?	84%
CC(C)(C)c1ccc2cc(F)cc(F)c2n1	nt	nt	i	i	nt
CCc1ccccc1NC(=O)c1sc2nc(C)cc(C)c2c1N	-5%	?	i	?	?
CCOC(=O)N1CCN(S(=O)(=O)c2ccc(C(=O)Nc3nnc(C4CC4)o3)cc2)CC1	-3%	12%	i	i	?
NS(=O)(=O)c1ccc(-c2ccc(/C=N/Nc3ccc(C(=O)O)cc3)o2)cc1	?	?	i	i	15%
N=c1oc2cc(O)ccc2cc1C(=O)Nc1ccc(Br)cc1	?	1.6µM*	23µM*	18µM*	5.2µM*
CCN1C(=O)c2cccc3c(S(=O)(=O)N4CCC(C)CC4)ccc1c23	?	?	?	2.1µM*	10µM*
CC(=O)N(NC(=O)c1ccccc1Cl)C1CC(=O)N(c2ccc(C)cc2)C1=O (stereo unspecified)	10%	18%	i	i	16µM*
Cc1ccc2[nH]c(=O)c(CN(CCc3ccccc3)C(c3nnnn3Cc3ccco3)C(C)C)cc2c1 (stereo unspecified)	18µM*	?	?	?	?
O=C(C[n+]1ccccc1)Nc1ccccc1C(F)(F)F	-5%	-55%	i	i	3.3µM*
Cc1cc2c(C)cc(=O)[nH]c2cc1NC(=O)CCl	?	21µM*	?	?	12µM*
C=CCn1c(SCC(=O)Nc2cc(C)nn2-c2ccccc2)nnc1C1CCCCC1	?	-2%	i	5.8µM*	0%
COC(=O)c1cccc(Nc2ncnc3ccc(C)cc23)c1	?	2%	i	?	?
CN(N)c1nc2ccccc2nc1C(F)(F)F	2%	-2%	i	i	18%
Cc1ccc(Cl)cc1NC(=O)CC1Sc2ccccc2NC1=O (stereo unspecified)	nt	nt	i	i	nt
CC(C)C[C@H]1CN([C@@H](CC(C)C)CN2CCCC2CN2C(=S)NC[C@@H]2Cc2ccc(O)cc2)C(=S)N1CC1CCCCC1 (stereo partly specified)	nt	4%	?	21µM*	?
Cc1cccc(NC(=O)CSc2nnc([C@@H]3CCCN3C(=O)OC(C)(C)C)o2)c1C	-1%	1%	21µM*	?	5%
CCc1ccc2[nH]cc(S(=O)(=O)c3ccc(C)c(C)c3)c(=O)c2c1	?	-10%	i	i	27%
O=C(/C=C/c1ccc(F)cc1)c1ccccc1Br	-24%	nt	23µM*	?	?
Cc1ccc2nc3c(c(Nc4ccc(C)c(C)c4)c2c1)CCC3	nt	nt	i	18µM*	nt
CSc1ccc(/C=C/c2nc3ccccc3n2S(=O)(=O)c2cccc(Cl)c2)cc1	nt	nt	15µM*	i	nt
Cc1ccc(C(=O)/C=C/c2ccc(F)cc2)o1	?	?	i	i	?
CNc1ccc(/C=C/c2ccccc2)cc1	nt	nt	?	i	nt
COc1ccc(NC(=O)c2cc3c(-c4ccc(OC)c(OC)c4)nn(C)c3s2)cc1OC	1.6µM*	?	?	?	18%
CCCCCCSc1cc(-c2nc3ccc(C)cn3c2NCCCC)ccc1OC	?	?	i	?	?
SMILES	ELG1 DNA repair	SW480 rereplic	KB-3-1 tox	KB-V1 cytotox	MCF10A rerep
O=C(Nc1ccc(Cl)cn1)c1ccc(-c2ccc(Cl)c(Cl)c2)o1	nt	1%	i	i	18µM*
CCOc1cc(NC(=O)c2ccco2)c(OCC)cc1NC(=O)c1ccco1	-9%	-2%	i	i	?
Cc1c(OCC(=O)NC2CC(C)(C)NC(C)(C)C2)ccc2c3c(c(=O)oc12)CCC3	27%	?	i	i	11%
COc1cccc(NC(=O)CSC2=Nc3ccccc3N=C(c3ccc(F)cc3)C2)c1	nt	nt	i	i	nt
COc1cc(S(=O)(=O)NC(Cc2c[nH]c3ccccc23)C(=O)O)ccc1NC(C)=O (stereo unspecified)	9%	-2%	i	?	-3%
CCc1c(C)nc2ncnn2c1N1CCC(C(=O)N2CCN(c3ccc(F)cc3)CC2)CC1	23µM*	-7%	i	?	-2%
C=CCn1c(COC)nnc1SCC(=O)c1ccc(F)cc1	?	16%	i	i	10%
Cc1cccc(NC(=O)CCCC(=O)OC(C)C(=O)c2ccccc2)c1 (stereo unspecified)	0%	-23%	i	i	6%
Cc1csc(NC(=O)C2=NN(c3ccccc3)C(=O)CC2)n1	9%	-148%	i	i	0%
O=C(CN(Cc1ccccc1)C1=NCCS1)c1ccccc1	-7%	2%	i	18µM*	1%
CSC1=NC(=O)/C(=C\c2cccc3ccccc23)S1	0%	4%	i	?	15µM*
COc1ccc(NC(=O)/C=C/c2ccccc2)cn1	?	-1%	i	i	-2%
CCCN(CC(=O)Nc1ccccc1OC)C(=O)c1cc(-c2ccccc2)nn1-c1ccccc1	21µM*	-11%	i	i	?
Cc1ccc(CN2C(=O)C3(SCC(=O)N3c3ccc(C)c(C)c3)c3ccccc32)cc1 (stereo unspecified)	nt	nt	21µM*	18µM*	nt
CC(=O)Nc1cccc(C(=O)OC(C)C(=O)NCc2ccc3c(c2)OCO3)c1 (stereo unspecified)	12%	-4%	i	i	2%
Oc1ccc(-c2nc3c4c(ncn3n2)-c2ccccc2CC42CCCC2)cc1	?	1%	i	?	4.6µM*
COc1ccc(CCNC(=O)c2ccc(Nc3nc4ccccc4n4nnnc34)cc2)cc1OC	nt	nt	i	i	nt
CCOC(=O)C1CCN(C(=O)C2CCN(S(=O)(=O)c3cc(Cl)ccc3Cl)CC2)CC1	?	-3%	i	23µM*	-2%
COc1ccc(-c2noc(CN(C)S(=O)(=O)c3ccc(Cl)cc3)n2)cc1OC	?	-2%	?	7.3µM*	1%
Cc1ccccc1-c1ccc(Nc2ccc(N3CCOCC3)cc2)nn1	18%	-2%	i	21µM*	16%
CCC(=O)Nc1ccc(S(=O)(=O)Nc2cccc(C)c2)cc1OC	0%	7%	?	18µM*	?
COc1ccc(S(=O)(=O)Nc2ccccc2N2CCOCC2)cc1OC	-2%	-6%	i	23µM*	-5%
O=C(CSc1nnc(-c2ccccc2)n1Cc1ccccc1)NNC(=O)c1ccccc1O	?	5.2µM*	?	i	20%
CN1CCCN(S(=O)(=O)c2cccc(C(F)(F)F)c2)c2nc3ccccc3nc21	-10%	?	i	i	21µM*
